Reference: PubChem BioAssay (NCATS)
“And” between values parts separate entries of the source, which are not always exact repeats. Equal values may be shown once. Results filed as inconclusive are left out. A call without a number means that no potency is given here. The source made the active and inactive calls. Unless noted, the call rests on the fitted dose curve.

What was measured:
[1] = target: Androgen receptor (Homo sapiens) (UniProt P10275); test: qHTS assay for small molecule agonists of androgen receptor signaling (AID 588515; active means well fitted curve in the direction sought with a large enough effect in the signal ratio, with a control signal flat; the % refers to the signal ratio); details: AR-UAS-bla HEK293, beta-lactamase ratio, agonist 16 h; stronger effect = higher value
Chain of Androgen receptor (Homo sapiens) (P10275 whole entry, looked up): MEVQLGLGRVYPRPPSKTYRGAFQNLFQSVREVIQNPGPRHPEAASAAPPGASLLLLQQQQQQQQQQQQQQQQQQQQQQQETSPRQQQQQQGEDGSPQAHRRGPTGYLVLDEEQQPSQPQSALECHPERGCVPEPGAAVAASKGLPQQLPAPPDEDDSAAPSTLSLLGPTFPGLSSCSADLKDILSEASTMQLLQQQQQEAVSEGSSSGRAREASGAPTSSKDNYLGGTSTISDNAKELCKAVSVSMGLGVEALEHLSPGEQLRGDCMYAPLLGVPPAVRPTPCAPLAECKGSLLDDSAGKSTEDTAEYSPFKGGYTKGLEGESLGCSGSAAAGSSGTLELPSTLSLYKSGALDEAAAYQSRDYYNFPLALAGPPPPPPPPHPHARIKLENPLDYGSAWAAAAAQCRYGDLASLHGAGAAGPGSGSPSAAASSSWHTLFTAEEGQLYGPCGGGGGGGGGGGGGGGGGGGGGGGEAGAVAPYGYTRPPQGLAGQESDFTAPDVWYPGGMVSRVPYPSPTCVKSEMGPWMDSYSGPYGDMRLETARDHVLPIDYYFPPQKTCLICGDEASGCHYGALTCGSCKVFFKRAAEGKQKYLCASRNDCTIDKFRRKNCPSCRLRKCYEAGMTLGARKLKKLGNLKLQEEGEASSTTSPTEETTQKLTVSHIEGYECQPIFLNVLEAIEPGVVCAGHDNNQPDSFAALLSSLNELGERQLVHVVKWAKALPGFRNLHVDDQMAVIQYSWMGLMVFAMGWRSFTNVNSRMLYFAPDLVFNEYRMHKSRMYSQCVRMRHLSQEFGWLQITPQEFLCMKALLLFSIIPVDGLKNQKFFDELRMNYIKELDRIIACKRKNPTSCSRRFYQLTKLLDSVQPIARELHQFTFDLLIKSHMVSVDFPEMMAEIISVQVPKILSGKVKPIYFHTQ
Method in brief: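 EC50 and efficacy came from Hill fits of titrations (up to 92 uM) normalized to 30 nM R1881 as 100% and DMSO as 0%. Compound exposure was 16 h at 37 C on AR-UAS-bla HEK293 cells, with a 405/460/530 nm CCF4 fluorescence read.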

[2] = target: Androgen receptor (Homo sapiens) (UniProt P10275); test: qHTS assay for small molecule antagonists of androgen receptor signaling (AID 588516; active means well fitted curve in the direction sought with a large enough effect in the signal ratio, with a control signal flat, not every such curve was filed as active; the % refers to the signal ratio); details: AR-UAS-bla HEK293, beta-lactamase ratio, antagonist mode, 16 h; series mostly up to 76.8 µM
Method in brief: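 Antagonist mode: inhibition of R1881-stimulated (10 nM final) bla reporter in GeneBLAzer AR HEK 293 cells, 16 h at 37C, compounds titrated. IC50 and efficacy from Hill-equation fits of 405/460–530 nm FRET ratios.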

[3] = target: Peroxisome proliferator-activated receptor delta (Homo sapiens) (UniProt Q03181); test: qHTS assay for small molecule antagonists of peroxisome proliferator-activated receptor delta signaling (AID 588535; active means well fitted inhibition curve with a large enough effect in the signal ratio, with a control signal flat, not every such curve was filed as active; the % refers to the signal ratio); details: HEK293T PPARd-UAS-bla, beta-lactamase FRET ratio, 18 h; series mostly up to 76.7 µM
Chain of Peroxisome proliferator-activated receptor delta (Homo sapiens) (Q03181 whole entry, looked up): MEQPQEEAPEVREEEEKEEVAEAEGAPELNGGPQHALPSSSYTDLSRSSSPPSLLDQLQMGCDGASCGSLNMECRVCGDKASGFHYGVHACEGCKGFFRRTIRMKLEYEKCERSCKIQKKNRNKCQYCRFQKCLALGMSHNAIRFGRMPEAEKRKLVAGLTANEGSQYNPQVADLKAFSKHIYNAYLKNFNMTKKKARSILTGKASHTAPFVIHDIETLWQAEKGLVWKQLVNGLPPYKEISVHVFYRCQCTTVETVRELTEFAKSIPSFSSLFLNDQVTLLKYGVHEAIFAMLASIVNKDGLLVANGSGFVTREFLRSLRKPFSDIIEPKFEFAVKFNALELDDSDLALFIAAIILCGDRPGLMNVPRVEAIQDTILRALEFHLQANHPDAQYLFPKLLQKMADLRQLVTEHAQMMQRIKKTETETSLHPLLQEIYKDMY
Method in brief: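 Reporter: UAS-bla under PPAR-delta response element, HEK293T host. Medium: 2% charcoal/dextran FBS. Dosing: titration, 18 hrs, 37 C. Detection: CCF4, 2 hrs RT, 405 ex/460 and 530 em.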

[4] = qHTS assay for small molecule agonists of retinoid X receptor alpha signaling (AID 588544); details: HEK293T RXRa-UAS-bla, beta-lactamase reporter, 18 h; 530 nm emission
[5] = target: Bile acid receptor (Homo sapiens) (UniProt Q96RI1); test: qHTS assay for small molecule antagonists of farnesoid X receptor signaling (AID 588526); details: HEK293T FXR-UAS-bla, beta-lactamase ratio, antagonist mode; series mostly up to 76.7 µM
Chain of Bile acid receptor (Homo sapiens) (Q96RI1 whole entry, looked up): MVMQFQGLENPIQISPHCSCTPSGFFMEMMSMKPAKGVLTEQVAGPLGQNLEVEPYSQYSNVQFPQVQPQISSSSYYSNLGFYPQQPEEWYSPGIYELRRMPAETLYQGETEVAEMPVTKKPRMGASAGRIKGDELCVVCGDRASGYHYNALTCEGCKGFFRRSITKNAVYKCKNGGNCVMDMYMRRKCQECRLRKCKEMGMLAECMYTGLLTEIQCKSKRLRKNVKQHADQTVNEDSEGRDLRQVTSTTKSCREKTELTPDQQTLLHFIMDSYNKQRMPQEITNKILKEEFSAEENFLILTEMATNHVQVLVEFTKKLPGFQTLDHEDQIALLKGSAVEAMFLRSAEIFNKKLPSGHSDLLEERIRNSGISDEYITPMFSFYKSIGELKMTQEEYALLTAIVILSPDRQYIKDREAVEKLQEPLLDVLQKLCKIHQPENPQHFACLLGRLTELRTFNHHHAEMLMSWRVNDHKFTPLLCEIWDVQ
Method in brief: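 Concentration-response titrations were fitted to the Hill equation for half-maximal inhibition and maximal response, with data normalised to 50 uM chenodeoxycholic acid and DMSO control wells. Cells: FXR-UAS-bla HEK293T, dialyzed FBS.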

[6] = target: Bile acid receptor (Homo sapiens) (UniProt Q96RI1); test: qHTS assay for small molecule agonists of farnesoid X receptor signaling (AID 588527); details: HEK293T FXR-UAS-bla, beta-lactamase ratio, 16 h; activation: stronger effect = higher value
Method in brief: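 FXR-UAS-bla HEK293T cells (10% dialyzed FBS) preincubated 5-7 h at 37 C, then compounds at up to 92 uM for 16 h at 37 C. CCF4 beta-lactamase read-out after 2 h RT. Normalized to chenodeoxycholic acid (100 uM) and DMSO; Hill fit gave EC50 and efficacy.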

[7] = target: Peroxisome proliferator-activated receptor gamma (Homo sapiens) (UniProt P37231); test: qHTS assay for small molecule antagonists of peroxisome proliferator-activated receptor gamma signaling (AID 588537; active means well fitted inhibition curve with a large enough effect in the signal ratio, with a control signal flat, not every such curve was filed as active; the % refers to the signal ratio;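 further: reporter cells co-stimulated with 50 nM rosiglitazone agonist during compound treatment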); details: HEK293 PPARg-UAS-bla, beta-lactamase ratio, antagonist mode; series mostly up to 76.8 µM
Chain of Peroxisome proliferator-activated receptor gamma (Homo sapiens) (P37231 whole entry, looked up): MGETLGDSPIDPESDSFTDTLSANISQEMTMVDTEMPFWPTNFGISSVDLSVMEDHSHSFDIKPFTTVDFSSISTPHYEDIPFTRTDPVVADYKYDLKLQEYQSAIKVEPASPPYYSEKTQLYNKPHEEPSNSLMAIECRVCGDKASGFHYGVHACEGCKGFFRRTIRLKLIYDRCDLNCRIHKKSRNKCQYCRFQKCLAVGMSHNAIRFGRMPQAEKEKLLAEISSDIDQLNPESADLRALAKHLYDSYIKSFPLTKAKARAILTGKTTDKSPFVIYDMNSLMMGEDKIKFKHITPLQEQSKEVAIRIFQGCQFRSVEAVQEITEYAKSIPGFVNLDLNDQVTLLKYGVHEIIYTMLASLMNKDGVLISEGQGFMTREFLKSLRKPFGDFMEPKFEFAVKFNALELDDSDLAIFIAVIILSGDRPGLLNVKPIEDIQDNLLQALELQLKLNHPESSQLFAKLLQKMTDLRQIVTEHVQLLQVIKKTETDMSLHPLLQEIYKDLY
Method in brief: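 We seeded GeneBLAzer HEK293 reporter cells at 3000 per well, allowed 6-6.5 h attachment at 37 C, then co-treated with test compound titrations and 50 nM rosiglitazone overnight (16 h). Inhibition was quantified from 460/530 nm emission ratios.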

[8] = qHTS assay for small molecule agonists of the antioxidant response element (ARE) signaling pathway (AID 651741; active means well fitted activation curve with a large enough effect in the signal ratio; the % refers to the signal ratio; further: potency means the concentration at half of the fitted maximal effect); details: HepG2 ARE-bla reporter, beta-lactamase FRET ratio, 16 h; series mostly up to 96 µM
Method in brief: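 Compounds in DMSO are pinned onto HepG2 ARE-bla cells (2,000/well) that were preincubated 5 h; plates stay 16 h at 37 C, then beta-lactamase activity is detected with LiveBLAzer B/G substrate by fluorescence.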

[9] = qHTS assay for small molecule activators of the human pregnane X receptor (PXR) signaling pathway (AID 720659; call rule not given here); details: DPX-2 HepG2 CYP3A4-luciferase, 24 h; series mostly up to 92.3 µM
[10] = target: Peroxisome proliferator-activated receptor gamma (Homo sapiens) (UniProt P37231); test: qHTS assay for small molecule agonists of peroxisome proliferator-activated receptor gamma signaling (AID 588536; active means well fitted curve in the direction sought with a large enough effect in the signal ratio, with a control signal flat, not every such curve was filed as active; the % refers to the signal ratio); details: HEK293 PPARg-UAS-bla, beta-lactamase ratio, 16 h; series mostly up to 76.7 µM
Method in brief: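 GeneBLAzer PPAR-gamma-UAS-bla HEK293 cells in 1% charcoal/dextran-treated FBS medium were treated 16 h at 37 C with compounds. Beta-lactamase activity was read by CCF4 ratio (460/530 nm). Response was normalized to 2 uM rosiglitazone (100%) and DMSO, then Hill-fitted for EC50 and efficacy.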

CC1(C)[C@H](C(=O)O[C@H](C#N)c2cccc(Oc3ccccc3)c2)[C@@H]1C=C(Br)Br
activation [1]: -5.24% (inactive)
Potency [2]: inactive
Potency [3]: inactive
max response [4]: -14.7%

CCC[CH2][Sn]([CH2]CCC)([CH2]CCC)[CH2]CCC
Potency [5]: inactive
activation [6]: 3.44% (inactive)
Potency [7]: inactive
Potency [8]: inactive
outcome [9]: inactive

CCNS(=O)(=O)C(F)(F)C(F)(F)C(F)(F)C(F)(F)C(F)(F)C(F)(F)C(F)(F)C(F)(F)F
activation [1]: 7.01% (inactive)
Potency [5]: inactive
Potency [10]: inactive
Potency [7]: inactive
max response [4]: -3.73%
outcome [9]: inactive

CCCCOC(=O)c1ccccc1C(=O)O
activation [1]: 5.7% (inactive)
Potency [5]: inactive
Potency [3]: inactive
Potency [7]: inactive
max response [4]: -15.3%
outcome [9]: inactive

CC1(C)[C@H](C(=O)O[C@H](C#N)c2cccc(Oc3ccccc3)c2)[C@@H]1/C=C(\Cl)C(F)(F)F
Potency [5]: inactive
activation [6]: -0.137% (inactive)
max response [4]: 9.43%
Potency [8]: 54.5 µM (active)

CCOC(=O)COc1cc(-c2nn(C)c(OC(F)F)c2Cl)c(F)cc1Cl
Potency [2]: inactive
max response [4]: 3.77%
Potency [8]: 17.2 µM (active)

C=CC(=O)OCC(CC)(COC(=O)C=C)COC(=O)C=C
activation [1]: -16.7% (inactive)
Potency [8]: 34.4 µM (active)

COP(=O)(OC)Oc1nc(Cl)c(Cl)cc1Cl
Potency [2]: inactive
Potency [5]: inactive
activation [6]: -2.92% (inactive)
max response [4]: 28.3%
Potency [8]: 48.6 µM (active)
outcome [9]: inactive

CC(C)N1C(=O)N(c2ccccc2)CSC1=NC(C)(C)C
activation [1]: -16.2% (inactive) and -14% (inactive)
Potency [3]: inactive
Potency [7]: inactive
max response [4]: 15.4% and 12.1%
Potency [8]: 68.6 µM (active) and 61.1 µM (active)

FC(F)C(F)(F)OCC(Cn1cncn1)c1ccc(Cl)cc1Cl (stereo not given)
Potency [5]: inactive
activation [6]: 1.13% (inactive)
Potency [10]: inactive

C[C@H]1[C@H](c2ccc(Cl)cc2)SC(=O)N1C(=O)NC1CCCCC1
activation [1]: -15.6% (inactive)
Potency [8]: 54.5 µM (active)

COC(C)(C)CCC[C@H](C)C/C=C/C(C)=C/C(=O)OC(C)C
activation [1]: -8.45% (inactive)
max response [4]: 10.5%
Potency [8]: 68.6 µM (active)

CC(Oc1cccc(Cl)c1)C(=O)O (stereo not given)
Potency [5]: inactive
activation [6]: 0.618% (inactive)
Potency [3]: inactive
Potency [10]: inactive
Potency [7]: inactive
max response [4]: -3.83%
Potency [8]: inactive
outcome [9]: inactive

Brc1ccc(Br)cc1
Potency [5]: inactive
activation [6]: -2.5% (inactive)
Potency [3]: inactive
Potency [10]: inactive
Potency [7]: inactive
max response [4]: 0.756%
outcome [9]: inactive

O=[N+]([O-])c1ccc2ccc3cccc4ccc1c2c34
activation [1]: -12% (inactive)
activation [6]: -3.28% (inactive)
Potency [7]: inactive
max response [4]: 19.4%
Potency [8]: 4.33 µM (active)
outcome [9]: inactive

O=CNC(N1CCN(C(NC=O)C(Cl)(Cl)Cl)CC1)C(Cl)(Cl)Cl (stereo not given)
activation [1]: 14.6% (inactive)
Potency [3]: inactive
Potency [10]: inactive
Potency [7]: inactive
max response [4]: -14.2%

N#Cc1cc(Br)c(O)c(Br)c1
Potency [5]: inactive
activation [6]: 1.36% (inactive)
Potency [10]: inactive
max response [4]: -9.28%
Potency [8]: 61.1 µM (active)
outcome [9]: inactive

Cc1ccccc1CO[C@@H]1C[C@@]2(C(C)C)CC[C@]1(C)O2
activation [1]: -0.477% (inactive)
Potency [2]: inactive
Potency [3]: inactive
Potency [10]: inactive
Potency [7]: inactive
max response [4]: 4.66%
Potency [8]: inactive

CC(C)=C[C@@H]1[C@@H](C(=O)OCN2C(=O)C3=C(CCCC3)C2=O)C1(C)C
activation [1]: 0.858% (inactive)
Potency [8]: 54.5 µM (active)
